Rows were chosen to be rich in hits. Some 13% of all compounds tested hit in one or more screens of this group.
HCMV inh: inhibitors of human cytomegalovirus; HFF cells, HCMV-luciferase reporter, 72 h; hits give low values; activity change, negative = inhibition, % at 57.5 µM; 410,000 compounds, 4.5% hits; AID 1259415; in the data active means activity change below about -60%; inconclusive means no clear call, values can overlap the other calls; inactive means above about -39%
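Two compound doses tested in HFFs infected with HCMV-luciferase, MOI 1 PFU/cell, 72 h at 37C. Lysate luminescence read with OneGlo; data normalized against buffer-only and 10uM Salinomycin inhibitor controls.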
Pf growth 48h: P. falciparum growth inhibition at 48 hours (one generation); P. falciparum luciferase growth in erythrocytes, 48 h; Potency, µM (highest dose often 28.7 µM), for inactives: at the top dose activity change, negative = inhibition, actives largely listed as inhibitors; AID 504832; 310,000 compounds, 5.9% hits; further: potency means the concentration at half of the fitted maximal effect
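Firefly luciferase activity from engineered P. falciparum reports growth; inhibitors lower the luminescent signal. Cultures contained 2% hematocrit erythrocytes at 0.1% final parasitemia.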
Pf growth 96h: P. falciparum growth inhibition at 96 hours; 320,000 compounds, 6.9% hits; P. falciparum luciferase reporter growth, 96 h; Potency, µM (doses to about 28.7 µM), for inactives: top-dose activity change, negative = inhibition, most hits filed as inhibitors; further: potency means the concentration at half of the fitted maximal effect
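96 h incubation, 37 C, 5% CO2, of luciferase-reporter P. falciparum-infected RBCs (2% hematocrit, 0.05% parasitemia final) with test compounds; endpoint luminescence.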
HCV inhibitor: inhibitors of hepatitis C virus infection; 340,000 compounds, 3.4% hits; Huh7.5.1 HCVcc-Cre infection, luciferase reporter, 44 h; Potency, µM (top dose mostly 41.8 µM), for inactives: at the top dose activity change, negative = inhibition, usual class: inhibitors; further: potency means the concentration at half of the fitted maximal effect
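Cells seeded at 1,000/well and cultured 4 h, then compounds added followed by HCVcc-Cre virus (~0.5 moi). After 44 h further culture, luciferase substrate was added, plates held 15 min at room temperature, and luminescence read for 15 sec.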
* hit, by the source's call; ? = inconclusive; . = no result given; [ ] = dose if it differs, or a comment. Unless noted, the call rests on the fitted dose curve; in most records, active means well fitted inhibition curve with a large enough effect; inconclusive means small, poorly fitted or top-dose-only effect, or another doubt; inactive means no such curve, though single readings can be large or run the other way. On the % scale 0 is the no-effect control and ±100 the full control effect.

SMILES	HCMV inh	Pf growth 48h	Pf growth 96h	HCV inhibitor
COc1ccc(CCN(C)C(=O)CSc2nnnn2C)cc1OC	-14	27%	10µM*	10%
COc1ccc(/C=C2\SC(=S)N(NC(=O)c3ccncc3)C2=O)cc1OC	.	11%	?	.
CC(=O)NC(c1cc(F)c2cccnc2c1O)C1CC1 (configuration not stated)	27	?	?	.
Cc1ccsc1CN(Cc1ccco1)c1cnc(S(C)(=O)=O)nc1C(=O)Nc1ccc(Cl)cc1	7	.	.	.
COc1cccc(CNS(=O)(=O)c2ccc3c(c2)C(C(C)C)C(=O)N3)c1 (configuration not stated)	-10	.	.	.
CCOC(=O)C(CC(C)C)CP(=O)(O)CNC(=O)OCc1ccccc1 (configuration not stated)	?	0%	7.4µM*	11%
Cc1noc2nc(C(=O)O)nc(N3CCCCC3)c12	-16	.	.	.
CCc1ccc2nc(N(CCCN(C)C)C(=O)c3ccc(C(=O)c4ccccc4)cc3)sc2c1	-98*	?	15µM*	-23%
CCOC(=O)N1CCN(C(=O)c2ccc3c(c2)N(Cc2ccccc2F)C(=O)c2ccccc2S3(=O)=O)CC1	10	.	.	.
CCn1nc(C)c(Oc2ccccc2O)c1C	2	-1%	12µM*	1%
COc1ccc(/C=C/C(=O)NCCCNC(=O)/C=C/c2ccc(OC)c(OC)c2)cc1OC	68	.	.	?
O=C(O)C(Cc1cc(I)c(O)c(I)c1)c1ccccc1 (configuration not stated)	.	-4%	?	.
C/C=C\C(=O)Nc1cccc(C2=NOC3(C2)C[C@@H](C(N)=O)N(C(=O)CC(c2ccccc2)c2ccccc2)C3)c1 (some centres not stated)	-28	10µM*	13µM*	?
Nc1ccc(-c2nc3nc(N)nc(N)c3nc2-c2ccc(N)cc2)cc1	29	10µM*	?	-10%
COc1ccc(-c2coc3c(C(=O)NCc4ccc(OC)c(OC)c4)cccc23)c(C)c1	-75*	.	.	.
Cc1oc(-c2ccc(Cl)cc2)nc1CN1CCC(C(=O)NCCCN2CCCC(C)C2)CC1 (configuration not stated)	-101*	2.1µM*	7%	1.8µM*
CCC1=C(OC(=O)N(CC)CC)N2C(=O)OC(=NCCOC)[C@]2(Cc2ccccc2)[C@H]2C1=CC[C@H]1C(=O)NC(=O)[C@H]12	31	9.3µM*	?	11%
O=C(c1ccccc1)c1sc(Nc2ccc3c(c2)OCO3)nc1-c1ccccc1	-39	.	.	.
Cc1ccnc(NC(=O)c2ccc(NC(=O)CC3SC(N4CCCC4)=NC3=O)cc2)c1 (configuration not stated)	16	?	?	-2%
Cc1cccc(NC(=O)c2ccc(F)c(S(=O)(=O)NCc3ccc4c(c3)OCO4)c2)c1	27	.	.	.
CN(C[C@H](Cc1ccccc1)N(C[C@H](Cc1ccccc1)N(CC1(c2ccccc2)CC1)N=O)N=O)N=O	-30	?	10µM*	?
COC(=O)COc1ccc(Oc2nc(NC(C)(C)C)nc(N3CCOCC3)n2)nn1	8	.	.	.
N#C/C(=C\N1CCN(Cc2ccc3c(c2)OCO3)CC1)c1nc2ccccc2s1	-18	-28%	?	14µM*
O=C(Cn1c2[n+](c3ccccc31)CC(O)CS2)c1ccccc1 (configuration not stated)	-36	2.1µM*	64%	21%
COc1ccc(C(=O)N/C(=C\c2ccc(Cl)cc2)C(=O)NCc2ccncc2)cc1	0	.	.	.
SMILES	HCMV inh	Pf growth 48h	Pf growth 96h	HCV inhibitor
COCCNC(=O)Cn1cc(/C=C(\C#N)C(=O)NC2CCCC2)c2ccccc21	-11	4%	10µM*	0%
O=C(O)CCSc1nnc(COc2cccc3ccccc23)n1-c1cccc(Cl)c1	-99*	?	-26%	10%
CN1CCC(OC(=O)c2ccccc2)CC1	-1	-2%	-19%	13%
CCOc1ccc(CC(=O)Nc2sc(Cc3ccccc3)cc2C(N)=O)cc1OCC	-9	.	12µM*	18%
COc1ccc2ccc(=O)oc2c1CC(=O)C(C)C	1	.	.	4.5µM*
CC(C)(C)c1cc(NC(=O)c2ccc(OC3CCCC3)cc2)no1	-19	12µM*	12µM*	?
COc1cc(C#Cc2c(-c3cncn3C)n(C)c3ccc(-c4cnc(N5CCOCC5)nc4)cc23)cc(OC)c1	47	.	.	15%
COc1cc2c(C(=O)N3CCN(c4cccc(C)c4)C(C)C3)cn(CC(C)C)c(=O)c2cc1OC (configuration not stated)	9	.	.	.
CCOc1ccc2c(c1)-c1c(ssc1=S)C(C)(C)N2C(=O)CSC1=NCCS1	?	?	1.7µM*	?
Cc1ccc(N2CCN(c3nc4ccc(C)cc4n4nnnc34)CC2)c(C)c1	-1	.	.	.
O=C(CN1CCN(C(=O)c2ccco2)CC1)Nc1cc(S(=O)(=O)N2CCCC2)ccc1Cl	-10	.	.	.
CCCCN(CC)c1nc(N)c2c(N)nc(OCC)cc2c1C#N	?	.	13µM*	?
O=C(C1CC1)N1CCN(c2ccnc3cc(Cl)ccc23)CC1	?	-13%	7.4µM*	6%

Source: PubChem BioAssay (National Center for Advancing Translational Sciences (NCATS))
